Consider 40 compounds from PubChem BioAssay (NCATS).

Results filed as inconclusive are left out. Calls of active or inactive are those of the source. The call rests on the fitted dose curve; in most records, active means well fitted cell-killing curve with a large enough effect; inconclusive means small, poorly fitted or top-dose-only effect, or effect the other way; inactive means no such curve, though single readings can be large or run the other way.
Potency means the concentration at half of the fitted maximal effect.

The nature of this experiment: Quantitative High-Throughput drug screen in 47 multiple myeloma cell lines against the NCATS MIPE library collection: KMS20_JCRB cell viability assay (AID 1918973). Further: nearly all actives have a fitted effect of over 45% in size. The note with it: CellTiter-Glo ATP, 48 h; series mostly up to 45.8 µM; viability (% of DMSO): at the top concentration. An excerpt:
PI: Beverly A. Mock Ph.D.
Laboratory of Cancer Biology and Genetics,
Center for Cancer Research, National Cancer Institute,
National Institute of Health, Bethesda, Maryland
Drug resistance and disease progression are common in multiple myeloma (MM) patients, underscoring the need for new therapeutic combinations. […] We hypothesized that effective combinations would reduce MYC expression and enhance p16 activity. […] These preclinical data identify potentially useful drug combinations for evaluation in drug-resistant MM and reveal potential mechanisms of combined drug sensitivity.
Described herein is the primary MIPE qHTS used to cherrypick compounds. Validated compounds were then further tested for potential synergistic activiy.
[1] Peat TJ, Gaikwad SM, Dubois W, Gyabaah-Kessie N, Zhang S, Gorjifard S, Phyo Z, Andres M, Hughitt VK, Simpson RM, Miller MA, Girvin AT, Taylor A, Williams D, D'Antonio N, Zhang Y, Rajagopalan A, Flietner E, Wilson K, Zhang X, Shinn P, Klumpp-Thomas C, McKnight C, Itkin Z, Chen L, Kazandijian D, Zhang J, Michalowski AM, Simmons JK, Keats J, Thomas CJ, Mock BA. Drug combinations identified by high-throughput screening promote cell cycle transition and upregulate Smad pathways in myeloma. Cancer Lett. 2023 Aug 1;568:216284. doi: 10.1016/j.canlet.2023.216284. Epub 2023 Jun 24. PMID: 37356470; PMCID: PMC10408729.
SEQUENCE No. (e.g., 1, 2, 3, etc.); […] (e.g., Cells, Incubation, Reagent, etc.); VALUE and DESCRIPTION.
1; Cells; 5 uL; white, solid bottom 1536-well Greiner assay plate.
2; Compounds; 23 nL; Kalypsis pin tool (Wako USA) equipped with a 1536-well pin head to transfer to the assay plates.
3; Incubation; 48 hours; 37C incubation.
4; Reagent;5uL; CellTiter Glo (Promega).
5; Detector; 425V; Luminescence; Viewlux PerkinElmer.
NOTES (numbers refer to Sequence numbers above)
1. The cell-based screening methods employed in this study were like those previously published. Briefly, the corresponding myeloma cell lines were screened in 1,536-well plates with 500 cells, 5-uL per well for inhibition of cell viability (assessed by measuring ATP levels with CellTiterGlo).
2. NCATS MIPE 4.0 library of approved and investigational drugs were added using the Kalypsis pin tool. Wells treated with DMSO only for 100% viability and media only wells for 0% viability were used as controls.
3. The assay plates were covered and incubated for 48 hours in a 37C, 5% CO2 incubator with controlled humidity.
4. After 48 hours, CellTilter-GloTM luminescent substrate mix (Promega) reagent was added to the assay plate and plates we incubated for 5 min at room temperature.
5. Signal was measured as median relative luminescence units on a ViewLux (PerkinElmer) multiplate reader.
[1] Heske CM, Davis MI, Baumgart JT, Wilson K, Gormally MV, Chen L, Zhang X, Ceribelli M, Duveau DY, Guha R, Ferrer M, Arnaldez FI, Ji J, Tran HL, Zhang Y, Mendoza A, Helman LJ, Thomas CJ. Matrix Screen Identifies Synergistic Combination of PARP Inhibitors and Nicotinamide Phosphoribosyltransferase (NAMPT) Inhibitors in Ewing Sarcoma. Clin Cancer Res. 2017 Dec 1;23(23):7301-7311. doi: 10.1158/1078-0432.CCR-17-1121. Epub 2017 Sep 12. PMID: 28899971; PMCID: PMC6636827.
Background: Cellular ATP, detected with luciferase, serves as a proxy for viable cell number.
`COc1cc2nc(N(C)CCCNC(=O)C3CCCO3)nc(N)c2cc1OC` (stereo not given): the “viability (% of DMSO)” value is 103% (inactive).
Take `CN(C)C(=N)N=C(N)N`: the “viability (% of DMSO)” value was 178% (inactive).
With `COc1ccc2[nH]cc(CCNC(C)=O)c2c1`, the “viability (% of DMSO)” value was 100% (inactive).
Same read-out and setting: to `NCCCCCC(=O)O` belongs 124% (inactive).
With `CC12CC3CC(C)(C1)CC(N)(C3)C2`, the Potency is 20.9 µM (active).
`COc1nc(C)nc(Cl)c1NC1=NCCN1`: the Potency is 9.35 µM (active).
For `C[C@](N)(Cc1ccc(O)c(O)c1)C(=O)O`, the Potency was 16.6 µM (active).
As to `NCCS(=O)(=O)O`, the “viability (% of DMSO)” value is 98.3% (inactive).
Turning to `CC(=O)OCC(CCn1cnc2cnc(N)nc21)COC(C)=O`, the “viability (% of DMSO)” value is 125% (inactive).
Regarding `CN(C)CCOC(c1ccccc1)c1ccccc1`, the Potency is 18.7 µM (active).
Regarding `COc1ccc(C2CNC(=O)C2)cc1OC1CCCC1` (stereo not given), the “viability (% of DMSO)” value is 103% (inactive).
For the compound `O=C(c1ccc(OCCN2CCCCC2)cc1)c1c(-c2ccc(O)cc2)sc2cc(O)ccc12`, the Potency was 16.6 µM (active).
Turning to `CN(C)CCCN1c2ccccc2CCc2ccc(Cl)cc21`, the Potency is 1.87 µM (active).
With `O=C(CCCN1CCC(O)(c2ccc(Cl)cc2)CC1)c1ccc(F)cc1`, the Potency was 13.2 µM (active).
For the compound `COc1ccccc1OCC(O)CN1CCN(CC(=O)Nc2c(C)cccc2C)CC1` (stereo not given), the “viability (% of DMSO)” value is 157% (inactive).
Turning to `CN1CCC(=C2c3ccccc3CC(=O)c3sccc32)CC1`, the “viability (% of DMSO)” value was 14.4% (inactive).
With `NC(=O)OCC(COC(N)=O)c1ccccc1`, the “viability (% of DMSO)” value was 105% (inactive).
`CC(C)NCC(O)c1ccc(O)c(O)c1` (stereo not given): the Potency was 1.18 µM (active).
On to `NC(=O)NO`, for which the Potency was 0.0935 µM (active).
On to `CCOC(=O)C(C)(C)Oc1ccc(Cl)cc1`, for which the “viability (% of DMSO)” value was 142% (inactive).
For the compound `OCCN1CCN(CCCN2c3ccccc3Sc3ccc(C(F)(F)F)cc32)CC1`, the Potency was 16.6 µM (active).
In the case of `O=C1N(c2ccccc2)c2ccccc2C1(Cc1ccncc1)Cc1ccncc1`, the Potency is 0.001 µM (active).
As to `CN1C2CCC1CC(OC(=O)C(CO)c1ccccc1)C2` (stereo not given), the “viability (% of DMSO)” value is 85% (inactive).
For the compound `Nc1nc2c(ncn2COC(CO)CO)c(=O)[nH]1`, the Potency is 1.05 µM (active).
As to `CNCCCC12CCC(c3ccccc31)c1ccccc12`, the Potency is 13.2 µM (active).
As for `O=C(C1CCCCC1)N1CC(=O)N2CCc3ccccc3C2C1` (stereo not given), the “viability (% of DMSO)” value was 151% (inactive).
The same measure, in the same setting: to `Cc1ccccc1N1C(=O)c2cc(S(N)(=O)=O)c(Cl)cc2NC1C` (stereo not given) belongs 108% (inactive).
As to `Clc1ccc2c(c1)C(N1CCNCC1)=Nc1ccccc1O2`, the Potency is 20.9 µM (active).
On to `Cn1c(=O)c2[nH]cnc2n(C)c1=O`, for which the “viability (% of DMSO)” value was 162% (inactive).
`CC#C[C@]1(O)CC[C@H]2[C@@H]3CCC4=CC(=O)CCC4=C3[C@@H](c3ccc(N(C)C)cc3)C[C@@]21C`: the Potency was 0.743 µM (active).
Still for that read-out and setting: to `COc1ccc2c(c1)c(CC(=O)O)c(C)n2C(=O)c1ccc(Cl)cc1` belongs 9.35 µM (active).
For `CCN1CCCC1CNC(=O)c1cc(S(=O)(=O)CC)c(N)cc1OC` (stereo not given), the “viability (% of DMSO)” value was 144% (inactive).
Consider `Cc1cc(C(C)(C)C)cc(C)c1CC1=NCCN1`, for which the “viability (% of DMSO)” value is 85.8% (inactive).
Regarding `CN1CCN(CCCN2c3ccccc3Sc3ccc(Cl)cc32)CC1`, the Potency is 8.33 µM (active).
On the same count and under the same terms, the same measure for `O=C1c2c(O)ccc(O)c2C(=O)c2c(NCCNCCO)ccc(NCCNCCO)c21`: 0.132 µM (active).
As to `CN1CCC(=C2c3ccccc3C=Cc3ccccc32)CC1`, the Potency was 9.35 µM (active).
Turning to `CC[C@@]1(O)C(=O)OCc2c1cc1n(c2=O)Cc2cc3c(CN(C)C)c(O)ccc3nc2-1`, the Potency was 0.235 µM (active).
On to `CN(C)c1nc(N(C)C)nc(N(C)C)n1`, for which the “viability (% of DMSO)” value was 92.3% (inactive).
As to `O=C(Nc1ccc([N+](=O)[O-])cc1Cl)c1cc(Cl)ccc1O`, the Potency is 0.59 µM (active).
The same measure, in the same setting: the same measure for `Cn1cnc2c1c(=O)[nH]c(=O)n2C`: 5.9 µM (active).
